HCMV antiviral: human cytomegalovirus inhibition. AID 1259415. hit rate 4.5% among 410,000. activity change, negative = inhibition, % at 57.5 µM. HFF cells, HCMV-luciferase reporter, 72 h; hits give low values; in the data active = activity change below about -60%; inconclusive = no clear call, values can overlap the other calls; inactive = above about -39%; note: % is set by controls: 0 for no effect and ±100 for the full control effect
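Compounds were evaluated in HFFs infected with an HCMV luciferase reporter virus (MOI 1 PFU/cell). Luciferase in lysates collected 72 h post infection served as the replication measure.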
Sm TGR inh: blocks Schistosoma mansoni thioredoxin glutathione reductase. Q962Y6. purified TGR, DTNB reduction, TNB absorbance 405 nm. Potency, µM (titrated, usually from 114 µM), without a hit: top-dose activity change, negative = inhibition, usual class: inhibitors. hit rate 3% among 360,000. AID 485364; note: potency is the fitted concentration of half-maximal effect; % is set by controls: 0 for no effect and ±100 for the full control effect; nearly all actives have a fitted effect of over 60% in size
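TGR 20 nM + NADPH 100 uM (dispensed conc.), cpd preinc 15 min RT; start with NADPH (500 uM addition) then DTNB (15 mM addition). Kinetic TNB absorbance, 405 nm filter. Four-parameter Hill fit across titration.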
SARS PLP yeast: SARS-CoV PLP inhibition in yeast. S. cerevisiae expressing SARS-CoV PLpro, growth rescue. Potency, µM (doses to about 32.9 µM), inactives show top-dose activity, positive = growth rescue, actives largely listed as activators. hit rate 0.19% among 330,000. AID 485353; calls by dose curve; note: potency is the fitted concentration of half-maximal effect; 0% is about no effect; nearly all actives have a fitted effect of over 55% in size
HCV inh: inhibitors of hepatitis C virus infection; Huh7.5.1 HCVcc-Cre infection, luciferase reporter, 44 h; Potency, µM (series often up to 41.8 µM), inactives show at the highest dose activity change, negative = inhibition, actives largely listed as inhibitors; hit rate 3.4% among 340,000; note: potency is the fitted concentration of half-maximal effect; % is set by controls: 0 for no effect and ±100 for the full control effect
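Infectious HCV cell culture screen: compound-treated cells (1,000/well, pre-plated 4 h) are infected with HCVcc-Cre at roughly 0.5 moi and grown 44 h. Infection is quantified by luciferase signal after 15 min substrate incubation at room temperature.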
Pf growth 96h: P. falciparum growth inhibition at 96 hours. Potency, µM (highest dose often 28.7 µM), for inactives: at the highest dose activity change, negative = inhibition, most hits filed as inhibitors. AID 504834. hit rate 6.9% among 320,000. P. falciparum luciferase reporter growth, 96 h; note: potency is the fitted concentration of half-maximal effect; % is set by controls: 0 for no effect and ±100 for the full control effect
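Cell-based qHTS: luciferase-tagged P. falciparum in erythrocytes (2% hematocrit, 0.05% parasitemia final) incubated with compounds for 96 hours, 37 C, 5% CO2; luciferase detection reagent then added and luminescence measured.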
Pf growth 48h: inhibits P. falciparum growth in the first generation, 48 h; AID 504832; P. falciparum luciferase growth in erythrocytes, 48 h; Potency, µM (titrated, usually from 28.7 µM), for the others: top-dose activity change, negative = inhibition, most hits filed as inhibitors; hit rate 5.9% among 310,000; note: potency is the fitted concentration of half-maximal effect; % is set by controls: 0 for no effect and ±100 for the full control effect
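Luciferase-expressing parasites in RBCs, 2% Hct / 0.1% parasitemia final; RPMI 1640 + 0.5% Albumax; 37 C, 5% CO2, one generation; luminescence read-out, lower signal = inhibition.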
The depositor's hits bear a star; ? = inconclusive; nt = no result shown; [ ] = dose if it differs, or a comment. Sampled rows, rich in hits. Any-hit rate of the full collection: about 15%. Unless noted, calls come from the whole dose curve; as a rule, active = well fitted curve in the direction sought with a large enough effect; inconclusive = small, poorly fitted or top-dose-only effect, or another doubt; inactive = no such curve, though single readings can be large; an effect the other way counts as inactive or inconclusive.

SMILES	HCMV antiviral	Sm TGR inh	SARS PLP yeast	HCV inh	Pf growth 96h	Pf growth 48h
CCC(C(=O)NC1CCCC1)N(C(=O)Cn1nnc(-c2ccc(C)o2)n1)c1ccc(OC)cc1 (stereo not given)	1	-15%	2%	-6%	27%	?
CS/C(=N\S(=O)(=O)c1cccs1)Nc1ccc(Br)cc1F	6	6%	-45%	7%	44%	11%
COc1ccc(CN(C)C[C@@H]2OCc3cnnn3CCCC(=O)N([C@H](C)CO)C[C@H]2C)cc1	10	nt	nt	nt	nt	nt
O=C(CSc1ncccn1)NC1CCS(=O)(=O)C1 (stereo not given)	-8	-30%	-6%	35%	43%	102%
CN(C)C(CNC(=O)CNC(=O)c1ccc2ccccc2c1)c1ccccc1 (stereo not given)	-16	11%	2%	-4%	-25%	4%
N#C/C(=C\c1ccc([N+](=O)[O-])o1)C(=O)Nc1ccc(F)cc1	-78*	nt	-5%	-24%	4%	-11%
CCC(NC(=O)OCc1ccccc1)C(=O)Oc1ccc2ccc(=O)oc2c1 (stereo not given)	nt	?	-1%	22%	1%	33%
O=C(CCNC(=O)c1ccc([N+](=O)[O-])cc1)Oc1ccc(F)c(F)c1	0	nt	0%	10%	nt	nt
O=C(NCc1ccccn1)c1cccc(NS(=O)(=O)c2cccc(F)c2)c1	-29	-11%	-1%	10%	-8%	15%
CC(C)N1C(=O)/C(=C/c2nc3ccccc3c(=O)n2-c2ccccc2)c2ccccc21	-105*	2%	-40%	?	?	?
CC1(C(=O)NCc2ccncc2)Cc2c(-c3cccc(C(F)(F)F)c3)ccnc2O1 (stereo not given)	-1	nt	nt	nt	nt	nt
CCc1ccc(CNC(=O)Cc2ccc(NC(=O)C3=C(C)OCCS3)cc2)cc1	-19	-2%	-4%	-27%	12µM*	126%
Cc1ccc(-n2nc(C)c(NC(=O)CCl)c2C)cc1C	-103*	22µM*	27%	3.5µM*	-1%	4.1µM*
COCCNC(=O)N1[C@H]2CC[C@@H]1C(C(=O)OC)=C(c1ccc(-c3ccccc3)c(F)c1)C2	-40	-4%	-1%	3.2µM*	?	?
CCc1nnc(NC(=O)CSc2nnc3nc(C)cc(C)n23)s1	10	1%	3%	16%	2.1µM*	-10%
Cc1cccc(C)c1NC(=O)CN1CCCCCC1	-12	nt	nt	nt	?	-2%
Cc1cc(Nc2cccc(Cl)c2)nc2ccc(NC(=O)c3ccc(F)cc3Cl)cc12	?	2%	nt	nt	nt	nt
O=C(Nc1ccccc1)c1cc(C2COCCN2C(=O)CCCc2ccccc2)on1 (stereo not given)	5	nt	nt	nt	nt	nt
Cc1ccc(CN2C(=O)c3ccccc3Sc3ccc(C(=O)N4CCC5(CC4)OCCO5)cc32)cc1	?	-7%	nt	nt	nt	nt
C=CCc1cccc(CNc2nc3ccccc3n2CCN2CCOCC2)c1O	71	1%	-1%	2%	nt	3.7µM*
CC(=O)Nc1nonc1-c1nnc(SCC(=O)Nc2cc(C)ccc2C)n1-c1ccccc1	-10	-1%	nt	nt	nt	nt
COC(=O)C1=C(c2cccc(OCc3ccccc3)c2)C[C@@H]2CC[C@H]1N2C(=O)NCc1cc(C)oc1C(F)(F)F	-15	-1%	0%	?	?	4.7µM*
CCCCCCOc1ccc(C2C(=O)N(C3CCCCC3)CC(=O)N2CCC)cc1 (stereo not given)	102	-7%	nt	nt	nt	nt
CC[C@H](C)[C@@H]1NC(=O)[C@@H](CC(C)C)NC(=O)[C@H](C(C)C)NC(=O)[C@H]2CSSC[C@H](NC1=O)C(=O)N2	-106*	nt	nt	nt	nt	nt
CCc1cc2c(SCC(=O)Nc3ccc(NC(C)=O)cc3)ncnc2s1	8	-3%	-3%	?	?	?
SMILES	HCMV antiviral	Sm TGR inh	SARS PLP yeast	HCV inh	Pf growth 96h	Pf growth 48h
O=C(NC1CCN(C(=O)N2c3ccccc3Sc3ccccc32)CC1)c1ccccc1F	?	16%	-27%	?	?	2.9µM*
COc1ccc(C(CNC(=O)c2oc3ccc(F)cc3c2C)N2CCCCC2)cc1 (stereo not given)	-20	-5%	4%	11µM*	18%	?
O=C(C1CCC(CNc2nc(=S)[nH]c3ccccc23)CC1)N1CCN(c2ccccn2)CC1 (stereo not given)	-107*	7%	-2%	nt	2%	?
COc1cccc(/C=N/Nc2nc3ccccc3[nH]2)c1OC	154	2%	0%	-29%	10µM*	?
O=C(CN1C(=O)NC2(CCCC2)C1=O)Nc1nc(-c2ccc(F)c(F)c2)cs1	1	-9%	7%	4µM*	?	?
COc1cc2sc3cc(NCc4ccc(C)o4)ccc3c(=O)c2cc1OC	210	nt	1%	3.5µM*	nt	nt
O=C1NC(=O)C(Cc2cccs2)C(=O)N1	23	40µM*	-3%	2%	5%	15%
CN1C2CCC1CC(OC(c1ccccc1)c1ccccc1N)C2 (stereo not given)	-4	nt	nt	?	nt	nt
COc1ccccc1C(=O)NCc1ccco1	26	?	1%	13%	17%	13%
COC(=O)C1=C(c2cccc(OCc3ccccc3)c2)C[C@@H]2CC[C@H]1N2C(=O)NCc1cccc(F)c1	-25	-7%	0%	-26%	?	8.3µM*
O=S(=O)(NCc1ccccc1F)c1cccc(S(=O)(=O)N2CCOCC2)c1	1	-3%	0%	18%	63%	8.3µM*
COc1cccc(Cn2cnc3c(NS(=O)(=O)c4ccc(Cl)cc4)c(C)c(C)cc32)c1	9	-11%	0%	4%	4.7µM*	13µM*
O=C(CNc1cc(S(=O)(=O)N2CCCC2)ccc1OCC(F)(F)F)Nc1cc(Cl)cc(Cl)c1	nt	2%	0%	nt	2%	6%
CCN1CCN(CC(=O)c2ccc(C)cc2)CC1	-67*	5%	0%	9%	0%	nt
COc1cccc(-n2c(C)c3c(OC)cccc(=O)c3c2C)c1	5	22µM*	2%	-19%	?	4.1µM*
O=C(O)c1cn(-c2ccccc2)nc1C(=O)O	-24	-8%	-20%	10%	-18%	-1%
O=C1[C@@H]2Cc3c([nH]c4ccccc34)C(c3ccccc3)N2C(=O)CN1C1CC1 (stereo not given in full)	106	-7%	0%	1%	?	?
Cc1ccc(S(=O)(=O)c2nc(/C=C/c3ccccc3)oc2N2CCC(C(N)=O)CC2)cc1	-32	nt	nt	nt	nt	nt

Compound activity (PubChem)
